The list is not random: actives were taken first. Their share in the collection is about 6.3%.
Spn DPM-DC inh: S. pneumoniae DPM-DC inhibition; purified DPM-DC, PK/LDH coupled NADH fluorescence; calls only at 10 µM; 65,000 tested, 0.49% active; AID 556;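 active = the 320 compounds with the highest percent inhibition in the single-dose primary screen, excluding strongly autofluorescent ones, cut at about 32% in these data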;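 also: kinetic rate of NADH fluorescence loss reporting ADP formed by the decarboxylase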
Autofluor 339: intrinsic fluorescence of library compounds, ex339/em460 – biochemical, MLSMR library, data from DPM-DC assay, artefact control, profiling panel; 65,000 tested, 5.5% active; fluorescence fold increase at 10 µM; AID 709; compound autofluorescence, ex339/em460 nm, NADH buffer; active compounds read high; 1 = no-compound wells, NADH background;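 active = at 10 µM, mean starting fluorescence two-fold or more over control wells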;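 also: signal is the first read of a kinetic run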
Abs 340nm: compound absorbs light at 340 nm; fold change at 10 µM; 65,000 tested, under 10 active; compound absorbance at 340 nm, fold over control;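 active = at 10 µM dose, initial 340 nm absorbance at least 2 fold that of control wells; inactive = change under 2 fold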;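 also: initial absorbance extrapolated from kinetic A340 decline of NADH oxidation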
Spn PMK inh: blocks S. pneumoniae phosphomevalonate kinase; inhibition, % at 10 µM; AID 539; purified PMK, PK/LDH-coupled NADH absorbance 340 nm; 65,000 tested, 0.49% active;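 active = top-ranked compounds by inhibition in the single 10 µM screen, taking a fixed number of the strongest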
Spn MK inh: blocks S. pneumoniae mevalonate kinase; purified MK, PK/LDH-coupled NADH absorbance 340 nm; inhibition, % at 10 µM; 65,000 tested, 0.48% active; AID 555;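 active = ranked among the strongest by inhibition in the single 10 µM screen, a fixed top-ranked set picked for dose follow-up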
NADH enzymes: inhibition of NAD/NADH coupling enzymes, library profiling; coupled PK/LDH NADH assays, four targets; IC50, µM (top dose mostly 10 µM); 65,000 tested, 0.02% active;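 active = single-dose screening hits from any of four coupled enzyme assays that gave an IC50 when retested across doses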;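 also: the DPM-DC format reads NADH fluorescence rather than 340 nm absorbance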
Of the large screens only hits and unclear results are named; the others gave an inactive call; ! = not active in a repeat.

O=C(O)c1cc(-c2ccccc2)nc2ccccc12	none
Cc1cc(-n2c(=O)c(C#N)cc3c(=O)n4cccc(C)c4nc32)no1	Autofluor 339 4 (not shown: Spn DPM-DC inh)
O=C(Cn1c(=O)oc2cc(S(=O)(=O)N3CCc4ccccc43)ccc21)N1CCCCC1	none
N#Cc1nc(-c2ccc(OCc3ccccc3)cc2)oc1NCc1ccco1	Autofluor 339 2.4
COc1ccc(CNc2oc(COc3ccc(Cl)cc3)nc2C#N)cc1	none
CC(=O)Nc1ccc(S(=O)(=O)N2CCN(c3nc(NC4CCCC4)c4ccccc4n3)CC2)cc1	Autofluor 339 2.2 (not shown: Spn DPM-DC inh)
CN(C(=O)c1cccnc1)c1nnc(-c2ccccn2)s1	Autofluor 339 2.18
N#Cc1c(-c2ccco2)cc(-c2cccnc2)nc1N	Autofluor 339 3.7 (not shown: Spn DPM-DC inh)
N#Cc1cc2sc3nnc(-c4ccncc4)n3c2cc1C#N	none
COCCn1c(SCc2ccc(C(=O)OC)o2)nc2cc(Cl)ccc2c1=O	none
CCOC(=O)C1=C(C)NC2=C(C(=O)CCC2)C1c1cccs1 (stereo not given)	none
Cc1cccc(CNC(=O)c2ccccc2N)c1	Autofluor 339 3.6 (not shown: Spn DPM-DC inh)
Cc1c(C(=O)N2CCN(c3ccc(C(F)(F)F)cn3)CC2)oc2ccccc12	none
COc1ccc2cc3cc(C(=O)NCCN4CCN(c5ccccc5F)CC4)oc3nc2c1	Autofluor 339 5.06 (not shown: Spn DPM-DC inh)
CC12C=CC3(CN(Cc4ccccc4)C(=O)C3C1C(=O)NC1CC1)O2 (stereo not given)	Spn PMK inh 28
CCOC(=O)N1CCN(c2cc(C)nc3nc(C)nn23)CC1	Autofluor 339 2.1 (not shown: Spn DPM-DC inh)
O=c1c2ccccc2sn1-c1cc(S(=O)(=O)N2CCOCC2)ccc1N1CCOCC1	Spn DPM-DC inh active, Spn MK inh 95
Cn1c(=O)n(Cc2ccc(F)cc2)c(=O)c2c1nc1n2CCCN1C1CCCCC1	none
Cn1c(=O)[nH]c(=O)c2c1nc(Br)n2CC(O)c1ccccc1 (stereo not given)	none
CCC(c1nnnn1Cc1ccc(F)cc1)N(CCCO)Cc1cc2cc3c(cc2[nH]c1=O)OCO3 (stereo not given)	Autofluor 339 2.25
CCN1CCN(C(=O)c2nn(-c3ccc(C)cc3)c(=O)c3c2c2ccccc2n3C)CC1	none
OCC#CCSc1nnc(-c2ccccc2Br)o1	none
O=c1[nH]cnc2nn(-c3ccccc3)nc12	none
CCCCCCc1cc2cc(C(=O)NC)c(=N)oc2cc1O	Autofluor 339 2.33 (not shown: Spn DPM-DC inh)
CN1CCc2c(n(CC(O)CN3C(=O)c4ccccc4S3(=O)=O)c3ccccc23)C1=O (stereo not given)	none
Cc1csc(=Nc2ccc(S(=O)(=O)N3CCOCC3)cc2)n1Cc1ccco1	none
O=C(OC(C(=O)NCc1ccc2c(c1)OCO2)c1ccc(Cl)cc1)c1ccco1 (stereo not given)	none
O=C(Nc1ccc2oc(-c3ccccc3)nc2c1)c1ccc2c(c1)OCCO2	Autofluor 339 3.2
COc1ccccc1N1CCN(C(=O)CSc2nc3ccccc3c(=O)n2CC2CCCO2)CC1 (stereo not given)	none
CCCCn1c(N2CCC(Cc3ccccc3)CC2)nc2c1c(=O)[nH]c(=O)n2C	none
CCCCCCC(=O)N1CCC(c2nc3c(nnn3Cc3ccccc3Cl)c(=O)[nH]2)CC1	none
COC(=O)CSc1nc(C2CC2)cc(C(F)(F)F)c1C#N	none
Fc1cccc2sc(Nc3nnc(-c4ccccc4)o3)nc12	Autofluor 339 4.9 (not shown: Spn DPM-DC inh)
COc1ccc2nc3oc(C(=O)N4CCCCC4)cc3cc2c1	Autofluor 339 3.4 (not shown: Spn DPM-DC inh)
COC(=O)c1cn(-c2ccccc2)nc1C(=O)OC	Spn PMK inh 19
COC(=O)c1c(S(N)(=O)=O)c2ccccc2n1C	Autofluor 339 2.1 (not shown: Spn DPM-DC inh)
CCn1c(=O)c2cc(C(=O)Nc3cc(C)on3)sc2c2ccccc21	Autofluor 339 2.2 (not shown: Spn DPM-DC inh)
C=C(C)COc1ccc2c3c(c(=O)oc2c1OCC(=C)C)CCC3	Autofluor 339 2.1
CCCNC(=O)CCC(=O)Nc1ncc(-c2ccc(C)cc2)n1C	none
C=CCNc1ncnc2c1[nH]c1ccccc12	Autofluor 339 2.5
COc1cc(C(=O)Nc2ccc3c(c2)OCO3)ccc1-n1cnnn1	Spn DPM-DC inh active
CCOC(=O)c1cn2c3c(c(F)c(F)c(F)c3c1=O)SC(N1CCCC1)=N2	Autofluor 339 2.7
CCOC(=O)N1CCN(Cc2nc3c(c(=O)[nH]c(=O)n3C)n2Cc2cc(C)ccc2C)CC1	none
COc1cccc(-c2nn(C)c3sc(C(=O)NCc4ccccn4)cc23)c1	Autofluor 339 4.9 (not shown: Spn DPM-DC inh)
COc1ccc(CC(=O)Nc2ccc(N3CCN(c4ccc(OC)cc4)CC3)c(C#N)c2)cc1	Autofluor 339 2.16
Cc1ccc(-c2cc(-c3ccccc3Cl)c(C#N)c(N)n2)o1	Autofluor 339 2.3 (not shown: Spn DPM-DC inh)
CCOC(=O)c1c(NC(=O)c2ccc(Br)o2)sc(C)c1CC	Autofluor 339 2.1 (not shown: Spn DPM-DC inh)
CC(C)Oc1cc2oc(=O)c3c(c2cc1Cl)CCC3	Autofluor 339 2.3
COc1cc(NC(=O)C2CCN(S(=O)(=O)c3ccc(Cl)cc3)CC2)ccc1-n1cnnn1	none
Cc1ccc(-n2nc3c(c2NC(=O)c2c(-c4ccccc4Cl)noc2C)CS(=O)(=O)C3)c(C)c1	Spn PMK inh 25
CCN(CC)c1ccc2c(Cl)c(Br)c(=O)oc2c1	none
CCOC(=O)N1CCN(c2ncnc3c2oc2nc(CC(C)C)c4c(c23)CCC4)CC1	none
Cc1cc(=O)oc2c(N)c(O)ccc12	none
C=CCn1cnc2c(c1=O)c1nc3ccccc3nc1n2-c1ccccc1	Autofluor 339 2.4
COc1ccc2cc(C(=O)NCc3ccco3)c(=Nc3ccc(C(=O)O)cc3)oc2c1	none
Cc1cccn2c(=O)c3cc(C#N)c(=NC(=O)c4ccc5c(c4)OCO5)n(CC(C)C)c3nc12	Spn DPM-DC inh active, Autofluor 339 2.5
Cc1nc2c(C(=O)N3CCCCC3)cnn2c(C)c1Cc1ccccc1F	Autofluor 339 3.2
CC1CCCN(C(=O)c2cc3c(-c4ccc(Cl)cc4)nn(C)c3s2)C1 (stereo not given)	none
Cn1cc(C(=O)NCCc2ccccc2)c(=O)c2cc(S(=O)(=O)N3CCOCC3)ccc21	none
O=C(NCc1ccccc1)C1CCN(S(=O)(=O)c2cccc3cccnc23)CC1	none
Cc1nc(NCCCO)c(C#N)c2c1COC(C)(C)C2	Autofluor 339 2.3 (not shown: Spn DPM-DC inh)
CC1(C)CC(=O)c2cc(OCC(=O)NCc3cccnc3)ccc2O1	Autofluor 339 5.1 (not shown: Spn DPM-DC inh)
CCN(CCNC(=O)Nc1ccc(Cl)cc1)c1ccccc1	none
O=C(c1cccn2c(=O)c3ccccc3nc12)N1CCN(c2ccccn2)CC1	none
Cc1c(C(=O)N2CCN(c3ccccc3)CC2)sc2ncnc(N3CCN(c4ccccc4)CC3)c12	none
CC(=O)Nc1ccc2nc(-c3cccnc3)[nH]c2c1	none
CCCCN(C)C(=O)c1oc2ccc(S(=O)(=O)N3CCCCCC3)cc2c1C	none
COc1ccccc1N1CCN(CC(=O)Nc2cc(C)nn2-c2nc(C)cc(C)n2)CC1	none
